D2 ag-1 – Beta-Arrestin HTS for Positive Allosteric Modulators of the Human D2 Dopamine Receptor: Agonists; AID 624465, 2012; 360,000 compounds, 0.084% hits; activation, % (no concentration beside the values); DiscoveRx PathHunter D2 beta-arrestin, luminescence, 90 min; 100% = 57 uM dopamine signal; in the data active means activation above about 40%
Target sequence (P14416 whole entry, looked up): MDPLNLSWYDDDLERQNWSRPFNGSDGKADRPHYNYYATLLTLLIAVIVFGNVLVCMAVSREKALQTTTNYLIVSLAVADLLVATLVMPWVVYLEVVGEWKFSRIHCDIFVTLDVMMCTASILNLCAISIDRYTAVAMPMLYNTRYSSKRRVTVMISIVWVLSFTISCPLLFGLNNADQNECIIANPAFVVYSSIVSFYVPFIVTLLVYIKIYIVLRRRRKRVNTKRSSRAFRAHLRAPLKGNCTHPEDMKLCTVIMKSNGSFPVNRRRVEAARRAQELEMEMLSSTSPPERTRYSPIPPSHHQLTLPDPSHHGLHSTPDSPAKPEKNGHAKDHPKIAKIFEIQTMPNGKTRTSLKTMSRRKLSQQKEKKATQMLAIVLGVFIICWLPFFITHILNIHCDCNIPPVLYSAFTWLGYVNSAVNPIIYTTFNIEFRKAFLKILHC
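Agonist mode: compounds alone added to overnight-plated D2 PathHunter cells for 90 min at 37 C, with 57 uM final dopamine (EC100) defining full response. Beta-arrestin recruitment detected by chemiluminescent reagent, read after 1 h at ambient temperature.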
D2 PAM-1 – HTS Assay for Positive Allosteric Modulators of the Human D2 Dopamine Receptor: Primary Screen for Potentiators; D(2) dopamine receptor (Homo sapiens), P14416; HEK293 T-REx D2, calcium flux, EC20 dopamine potentiation; potentiation, % at 10 µM; 340,000 compounds, 0.34% hits;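 active means potentiation over 3 SD above the plate norm, cut at about 30% in these data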; further: 0% is about no effect
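Potentiation of an EC20 dopamine calcium response is measured in a force-coupled, tetracycline-inducible Hek293 Trex D2 line. Compound-only kinetic reads over 180 s flag agonists before dopamine addition.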
D2 PAM-2 – Beta-Arrestin HTS for Positive Allosteric Modulators of the Human D2 Dopamine Receptor: Potentiators. D(2) dopamine receptor (Homo sapiens), P14416. DiscoveRx D2 beta-arrestin cells, luminescence, 90 min; 100% = 57 uM dopamine signal. potentiation, % (test concentration not listed). 360,000 compounds, 0.23% hits; in the data active means potentiation above about 50%
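D2 cells co-treated with compound plus 50 nM dopamine (EC20) for 90 min at 37 deg C to detect potentiation. Beta-arrestin recruitment was read as enzyme-fragment luminescence after 1 h at ambient temperature. Full response was set by 57 uM dopamine.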
D2 antagonist – HTS Assay for Allosteric Antagonists of the Human D2 Dopamine Receptor: Primary Screen for Antagonists; D(2) dopamine receptor (Homo sapiens), P14416; HEK293 TREx D2 cells, calcium flux, dopamine EC80; inhibition, % at 10 µM; 340,000 compounds, 2% hits; AID 485344, 2010; in the data active means inhibition above about 30%; inactive means below that, where a call was filed; further: 0% is about no effect
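Cells plated overnight at 30 C with tetracycline; no-wash calcium dye, 30–90 min RT; 10 s baseline; compound pinned; 180 s read; EC80 dopamine added; another 180 s read.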
D2 ag-2 – HTS Assay for Allosteric Agonists of the Human D2 Dopamine Receptor: Primary Screen for Agonists. D(2) dopamine receptor (Homo sapiens), P14416. HEK293 T-REx D2 cells, calcium flux agonist mode. activation, % at 2 µM. 340,000 compounds, 0.53% hits. AID 485358, 2010;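 active means activation over 3 SD above normal in the single-dose calcium agonist read, cut at about 30% in these data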; further: 0% is about no effect
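HEK293 Trex D2 cells, tetracycline-induced, o/n 30 C 5% CO2; no-wash Ca dye, RT 30–90 min; 10-cycle baseline, 23 nl cpd added, kinetic Ca read 180 s; agonist hits = positive Ca response.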
* = called active by the depositor; x = no result given; ! = not active in a repeat. An excerpt weighted towards active compounds, which were near 2.4% of everything screened.

SMILES	D2 ag-1	D2 PAM-1	D2 PAM-2	D2 antagonist	D2 ag-2
O=C(N1CCN(Cc2ccccc2)CC1)C12CC3CC(CC(C3)C1)C2	-2.8	10.3	-24.3	-19.9	-1.3
Cc1c(C(=O)N(C)CCC#N)oc2ccc(S(=O)(=O)N3CCOCC3)cc12	4.6	-3.1	-3.5	14.2	0.2
COc1cccc(-n2c(=O)c3ccccc3n(CC(=O)NCC3CCCO3)c2=O)c1 (configuration not stated)	1.2	-10.6	-2.4	-15.0	0.3
O=C(Nc1ccccc1C(=O)Nc1ccccc1)c1cccs1	1.5	x	-2.4	-18.5	-2.2
Cc1cccc(C(=O)NCC(=O)OCc2nc(N)nc(Nc3ccccc3C)n2)c1	-1.9	x	-5.1	x	x
COc1ccccc1C1NC(=O)NC(C)=C1C(=O)OCc1ccccc1 (configuration not stated)	8.0	6.3	-2.4	5.5	0.7
COc1ccc(OCc2nn3c(Cn4cnc5ccccc54)nnc3s2)cc1	3.7	-1.0	1.3	-2.7	0.6
Cc1nc2sccn2c(=O)c1S(=O)(=O)Nc1ccc(N2CCN(C(=O)C(C)C)CC2)cc1	2.9	50.7*!	1.0	-5.3	-1.4
O=S(=O)(c1ccccc1)N1CCN(c2ccccc2)CC1	0.3	-0.6	-9.6	-12.9	-0.2
COc1cccc(C(C(=O)NC2CCCCC2)N(Cc2ccco2)C(=O)c2ccccn2)c1 (configuration not stated)	-0.4	-18.6	4.1	34.1*	3.5
Cc1cc(OCC(=O)Nc2ccc(CN3CCOCC3)cc2)ccc1Cl	4.5	-7.7	-4.3	-1.3	0.1
CN(C)C(CNC(=O)c1ccc(-c2ccccc2)cc1)c1ccccc1 (configuration not stated)	0.4	-0.2	-18.6	30.7*	0.1
CCn1c(SCC(=O)Nc2nonc2C)nnc1-c1ccco1	-1.3	-3.0	-11.9	4.3	0.2
COc1ccc(-c2cc3ccccc3oc2=O)cc1NC(=O)c1ccc(Br)o1	-6.5	-8.2	-14.5	-5.9	1.1
O=C(c1cccc(Cl)c1)N1CCC(c2nc3ccccc3o2)CC1	x	-10.1	x	x	-0.3
O=C(N/N=C/c1cccc(Oc2ccc([N+](=O)[O-])cc2[N+](=O)[O-])c1)c1cncc(Br)c1	7.2	22.9	85.0*	4.9	-1.0
S=C(NCCc1ccccc1)Nc1ccccc1N1CCOCC1	-5.0	0.6	-7.0	44.7*	0.6
O=c1[nH]c(CN2CCN(C/C=C/c3ccccc3)CC2)nc2ccccc12	-0.2	-26.5	-23.9	63.4*	29.0
CC(=O)/C(=N\Nc1ccccc1)Oc1ccc([N+](=O)[O-])cc1	-0.4	34.0*	1.3	11.0	0.5
COc1ccc(OC)c(Nc2nc(-c3ccc(C)cc3)nc3ccccc23)c1	x	12.6	x	x	1.3
CCOc1ccccc1N1CCN(c2nc(N)c(C#N)c(CC#N)c2C#N)CC1	3.4	6.7	11.8	-0.2	-2.3
O=C(Nc1ccccc1)c1cccc(N2C(=O)C3C4C=CC(C5CC45)C3C2=O)c1 (configuration not stated)	2.3	-0.2	-2.0	32.4*	1.0
CC1=CC2=NC(=O)/C(=C\c3cccn3CCOc3ccc(C)c(C)c3)C(=N)N2O1	-5.1	8.0	-5.7	-22.5	-3.2
COc1ccc(C2NN=C(c3ccc(C)cc3)S2)cc1 (configuration not stated)	-2.4	12.9	-14.8	-20.0	0.4
COC(=O)c1cc(OC)c(OC)cc1NC(=O)c1ccco1	1.5	2.3	-3.3	-3.6	1.0
SMILES	D2 ag-1	D2 PAM-1	D2 PAM-2	D2 antagonist	D2 ag-2
O=C(NCCc1ccccc1)C1CCN(S(=O)(=O)c2cccc3nsnc23)CC1	-0.7	2.1	-19.5	-14.4	-1.3
Cc1cc(Br)ccc1OCCCCN1CCC(C)CC1	-3.1	-12.6	-36.9	35.1*	0.6
Cc1oc2cc(O)ccc2c(=O)c1Oc1ccccc1	-3.0	5.1	-17.0	17.0	0.3
Cn1c(SCC(=O)c2ccc3c(c2)NC(=O)CO3)nc2ccccc21	4.8	2.9	-4.6	-13.0	2.2
c1ccc(CN2CCC(Nc3nc(-c4cccnc4)nc4ccccc34)CC2)cc1	-4.8	-22.3	-47.4	49.4*	0.5
COC(=O)CCN1CCC(c2cc(-c3cccc(C(F)(F)F)c3)n[nH]2)CC1	-3.4	-8.5	-9.6	-26.8	1.1
O=C(O)CCC(=O)NNC(=O)CCC(=O)Nc1ccccc1	-1.3	-4.9	-3.2	39.6*	-0.3
CCCn1cc(S(=O)(=O)CC(=O)Nc2ccc(OC)cc2OC)c2ccccc21	8.9	-2.0	68.1*	4.4	-0.6
COc1cc(/C=C2\SC(N3CCc4ccccc4C3)=NC2=O)cc(OC)c1OC	-7.8	-28.9	-23.2	56.3*	0.5
O=C(O)CN1C(=O)/C(=C\c2cc(Br)ccc2OCc2ccc(Cl)cc2Cl)SC1=S	-6.5	-4.7	-5.9	14.8	0.7
COCCn1c(SCC(=O)Nc2ccccc2OC)nc2ccccc21	-4.6	10.7	0.3	34.6*	1.3
COc1ccc(C(CNC(=O)c2ccc3c(c2)OCCO3)N(C)C)cc1 (configuration not stated)	-0.8	x	-15.0	44.5*	1.6
O=C(NCCNC1CCCCC1)c1ccco1	-1.4	7.5	-6.5	4.8	11.9
CC(C)(C)c1ccc(-c2nc3cc(NC(=O)c4cc5ccccc5o4)ccc3o2)cc1	x	4.2	x	x	-0.9
C[N+]1(CC(=O)Nc2ccc(F)cc2)CCN(C(=O)c2ccco2)CC1	-1.4	43.4*	-8.0	-2.2	-0.5
OCC(CO)(CO)N=Cc1c(O)ccc2ccccc12	8.4	-7.2	50.2*	-10.1	-0.3
Cc1cc2c(OCC(O)CNC3CCCCC3)cccc2[nH]1 (configuration not stated)	-3.2	-34.4	-11.5	60.2*	25.3
O=C(c1ccc2nc(N3CCOCC3)sc2c1)N1CCC(Cc2ccccc2)CC1	-0.5	-4.2	-2.0	31.8*	0.5
COc1ccccc1N1CCN(C2CCN(C3CCC(c4ccccc4)CC3)CC2)CC1 (configuration not stated)	x	-26.4	x	45.1*	-1.0
CCN(CC)Cc1ccccc1CNC(=O)c1cccc(S(=O)(=O)Nc2ccc3c(c2)OCO3)c1	-0.3	-35.9	-2.4	74.5*	0.6
O=c1[nH]c(CN2CCN(S(=O)(=O)/C=C/c3ccccc3)CC2)nc2ccccc12	0.3	-6.7	4.2	-35.4	0.5

Compound activity from PubChem.
